Compound activity: PubChem, National Center for Advancing Translational Sciences (NCATS)
An excerpt weighted towards active compounds, which were near 1.8% of everything screened.
HEK293 tox: qHTS of GLP-1 Receptor Inverse Agonists: Cytotox Screen; HEK293 cAMP-luciferase reporter cells, luminescence, 24 h; Potency, µM (highest dose often 38.3 µM), hits mostly inhibitors; 0.13% of 410,000 active;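 also: loss of luciferase light is scored as toxicity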
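Luminescence readout: signal drop marks cytotoxicity. Plated cells grew 12 h at 37 °C, 5% CO2, received 23 nL compound for 24 h, then got luciferase reagent, read after 12 min at RT.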
TRPML1 ag: qHTS for Agonists of the Human Mucolipin Transient Receptor Potential 1 (TRPML1); 0.12% of 410,000 active; activation, % (test concentration not listed); AID 624414, 2012; Mucolipin-1 (Homo sapiens), Q9GZU1; TRPML1-expressing cells, Ca2+ dye fluorescence, FDSS; in the data active = activation above about 50%; inconclusive = mostly about 30% to 49%
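Cells: TRPML1-DL, 1X Tet inducer, ~16 h at 37 degrees C/5% CO2. Dye: ABD Ca8 no-wash + quencher, 45-90 min RT. Read: 10 s baseline, compound add, 110 s agonist phase; 54-4 EC80 (4uM final), 110 s antagonist phase.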
TRPML1 inh: qHTS for Inhibitors of the Human Mucolipin Transient Receptor Potential 1 (TRPML1); activity change, negative = inhibition, % (concentration not given with the values); Mucolipin-1 (Homo sapiens), Q9GZU1; 0.02% of 390,000 active; TRPML1-inducible cells, Ca2+ dye fluorescence, FDSS; active compounds read low; inhibition of EC80 agonist-evoked calcium signal; in the data active = activity change below about -50%; inconclusive = between about -30% and that limit;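 also: stimulus is agonist 54-4 at its EC80 concentration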
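Tet-induced TRPML1-DL cells loaded with Ca8 no-wash calcium dye were read kinetically on FDSS. Compound addition was followed by EC80 agonist 54-4 (4 uM final); inhibition was read over 110 s.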
GLP-1R agonist: qHTS of GLP-1 Receptor Agonists; Glucagon-like peptide 1 receptor (Homo sapiens), P43220; Potency, µM (series often up to 45.6 µM), actives largely listed as activators; 0.007% of 380,000 active; HEK293 GLP-1R CRE-luciferase, luminescence, 4-6 h; cells express a hypersensitive GLP-1R form; AID 624172, 2012
Target sequence (P43220 whole entry, looked up): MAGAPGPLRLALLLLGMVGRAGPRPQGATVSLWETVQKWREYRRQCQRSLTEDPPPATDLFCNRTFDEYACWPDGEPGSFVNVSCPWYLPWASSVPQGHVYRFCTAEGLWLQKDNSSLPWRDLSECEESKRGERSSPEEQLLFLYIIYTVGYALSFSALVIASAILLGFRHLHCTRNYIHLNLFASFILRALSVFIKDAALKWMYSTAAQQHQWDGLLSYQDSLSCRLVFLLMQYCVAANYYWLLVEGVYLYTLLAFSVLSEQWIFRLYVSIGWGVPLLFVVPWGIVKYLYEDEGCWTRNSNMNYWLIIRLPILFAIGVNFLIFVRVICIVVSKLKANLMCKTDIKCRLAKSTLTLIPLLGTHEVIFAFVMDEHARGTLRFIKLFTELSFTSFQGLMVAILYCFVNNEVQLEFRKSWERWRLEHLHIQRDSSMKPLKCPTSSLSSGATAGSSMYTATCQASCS
GLP1R inv ag: qHTS of GLP-1 Receptor Inverse Agonists (Inhibition Mode); HEK293 GLP-1R CRE-luciferase, luminescence, 24 h; GLP-1R form is constitutively active; 1.6% of 410,000 active; AID 624417, 2012; Potency, µM (top dose mostly 38.3 µM), usual class: inhibitors; also: nearly all actives have a fitted effect of over 55% in size
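HEK293 cells stably co-expressing constitutively active GLP-1R and a cAMP-responsive luciferase reporter were seeded in DMEM with 10% Nu serum, given compounds after 12 h, and incubated 24 h at 37 deg C. Luminescence was then read.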
Hits are given with their value; 0 = inactive; ? = inconclusive; - = not tested or not shown. Unless noted, calls follow the shape of the dose curve; as a rule, active = well fitted curve in the direction sought with a large enough effect; inconclusive = small, poorly fitted or top-dose-only effect, or another doubt; inactive = no such curve, though single readings can be large; an effect the other way counts as inactive or inconclusive.

SMILES | HEK293 tox | TRPML1 ag | TRPML1 inh | GLP-1R agonist | GLP1R inv ag
O=C(CN1CCN(C(c2ccccc2)c2ccccc2)CC1)N1N=CCC1c1ccccc1 (configuration not stated) | 0 | 0 | 0 | 0 | 11.2µM
CCC1(CC)C(=O)C2=C3C1[C@H](C(=O)OC)CC(C(=O)OC)C[C@H]3[C@H]1C(=O)N(C)C(=O)[C@H]1[C@H]2C (some centres not stated) | - | 0 | 0 | - | -
C[N+](C)(C)CCOP(=O)(O)OP(=O)([O-])OCC1OC(n2ccc(N)nc2=O)[C@H](O)[C@@H]1O (some centres not stated) | - | - | - | 0 | -
Cc1sc2nc(C3CC3)nc(N3CCN(C(=O)c4ccc(F)cc4)CC3)c2c1C | 0 | 0 | 0 | 0 | 10µM
CC1CCN(c2ccc(NC(=O)c3cccc(Cl)c3)cc2C(=O)O)CC1 | 0 | 0 | 0 | - | 0
CCOC(=O)c1ccc(-c2c(-c3ccccc3OC)sc3ccc(OC)cc23)cc1F | 0 | 0 | 0 | 0 | 11.2µM
Cc1ccc(N(CC(=O)N2CCc3ccccc32)S(=O)(=O)c2cccs2)cc1 | 0 | 0 | 0 | 0 | 10µM
Cc1c(F)c(N2CCNC(C)C2)cc2c1c(=O)c(C(=O)O)cn2C1CC1 (configuration not stated) | - | - | - | 0 | -
c1ccc(CN2CCN(c3nc(-c4ccccc4)nc4ccccc34)CC2)cc1 | 0 | 0 | 0 | 0 | 3.5µM
COc1ccc(CN2CCN(Cc3ccc(C(F)(F)F)cc3)CC2)c(OC)c1 | 0 | 0 | 0 | 0 | 11µM
Cc1ccc(-c2nc3c(cnn3-c3ccccc3)c(=O)n2-c2cccc(Cl)c2)cc1 | 0 | 0 | 0 | - | 4.47µM
COc1ccc(-c2noc(CCC(=O)Nc3ccccc3Cl)n2)cc1OC | 0 | 0 | 0 | - | 0
O=C(Cn1c(=O)n(Cc2ccco2)c(=O)c2sc3ccccc3c21)Nc1ccc(F)cc1F | 0 | 0 | 0 | 0 | 0
COc1cccc2cc(-c3nc(Nc4cccc(C)c4C)sc3C)c(=O)oc12 | 0 | 0 | 0 | - | 10µM
O=C(Cc1cccc2ccccc12)NCC(=O)N1CCN(CC(=O)Nc2ccc(F)cc2)CC1 | 0 | 0 | 0 | 0 | 0
Cc1ccc2nc(-c3ccc(NC(=O)C4CCCO4)cc3)[nH]c2c1 (configuration not stated) | 0 | 0 | 0 | 0 | 7.9µM
CCOC(=O)/C(=C\C=C1/Sc2ccccc2N1CC)C(C)=O | 0 | 88.8 | 0 | ? | 0
CN1CCN(c2ccc(S(=O)(=O)N3CCCCC3)cc2NC(=O)/C=C/c2ccc(OC(F)F)cc2)CC1 | ? | 0 | 0 | 0 | ?
COc1ccc(N=C(c2ccccc2)c2c(C)[nH]n(-c3ccccc3)c2=O)c(OC)c1 | 0 | 0 | 0 | 0 | 7.94µM
Cc1cccc(NC(=O)c2ccc(-c3nc(CSc4ccccc4)c(C)o3)cc2)c1C | 0 | 0 | 0 | - | 0
CC(C)c1ccc(CCNC(=O)c2ccc([N+](=O)[O-])cc2)cc1 | 0 | 0 | 0 | 0 | 3.55µM
CC(C)CNC(=S)NC(=O)c1ccc([N+](=O)[O-])cc1 | ? | 0 | 0 | 0 | 10µM
Cc1onc(-c2c(Cl)cccc2Cl)c1C(=O)N1CCN(c2ccccc2)CC1 | 0 | 0 | 0 | 0 | ?
COc1cccc(N/C(SCc2ccccc2F)=C(/C#N)C(=O)NCc2cccs2)c1 | 0 | 0 | 0 | 0 | 5.01µM
Oc1ccccc1Nc1nc(NCc2ccco2)c2ccccc2n1 | 0 | 0 | 0 | 0 | ?
SMILES | HEK293 tox | TRPML1 ag | TRPML1 inh | GLP-1R agonist | GLP1R inv ag
CCOc1c(C)cnc2c1c(=O)n(Cc1cccc(Cl)c1)c(=O)n2C | 0 | 0 | 0 | 0 | 10µM
Fc1ccc(-n2ncc3c(NC4CCCCCC4)ncnc32)cc1 | 0 | 0 | 0 | - | 0
CCOc1ccc(-c2nn3c(-c4cc(-c5ccccc5)n[nH]4)nnc3s2)cc1 | - | 0 | - | - | -
COc1cccc(CNC(=O)CN(c2ccc(C(C)C)cc2)S(=O)(=O)c2c(C)noc2C)c1 | 0 | 0 | 0 | 0 | 0
COc1cc(NC(=O)c2ccc(S(=O)(=O)N(C)c3ccccc3)cc2)cc(OC)c1 | 0 | 0 | 0 | 0 | 10µM
COc1ccc(OCc2cccc(C(=O)Nc3ccc(CN4CCCCC4)cc3)c2)cc1 | ? | 0 | 0 | 0 | ?
CCOc1ccc(CN2CCC(C(=O)Nc3cccc(-c4ccn[nH]4)c3)CC2)cc1Cl | ? | 0 | 0 | 0 | 10µM
CC(C)(C)C1COc2ccccc2N1C(=O)c1ccccc1Cl (configuration not stated) | 0 | 0 | 0 | 0 | 8.9µM
COc1cccc(CN2CCC2(C)C(=O)Nc2cccc(Oc3ccccc3)c2)c1F (configuration not stated) | ? | 0 | - | 0 | 3.2µM
COc1ccccc1CNc1nc(Nc2ccc(C)cc2C)c2sccc2n1 | 0 | 0 | 0 | 0 | 10µM
COc1ccccc1-c1sc2cc3c(cc2c1-c1ccc(OCCN2CCCCC2)cc1)OCO3 | ? | 0 | 0 | 0 | 13µM
Cc1cc(NC(=O)NCc2ccc3c(c2)CCN3C(=O)c2ccccc2)ccc1Br | 0 | 0 | 0 | - | 0
CC1(C)Cc2c(sc(NC(=O)COc3ccc(Cl)cc3)c2C#N)C(C)(C)N1 | 0 | 0 | 0 | 0 | 5.62µM
COc1ccc(-c2cc(C)no2)cc1S(=O)(=O)N1CCOc2ccccc21 | 0 | 0 | 0 | 0 | 0
CCCCOC(=O)c1ccc(NC(=O)CSc2nc3c(c(=O)[nH]2)CCC3)cc1 | 0 | 0 | 0 | - | 0
Fc1cccc(/C=N/NC(=S)Nc2ccccc2Cl)c1 | 2.8µM | 0 | 0 | 0 | ?
CCOC(=O)C1(CC2CCCCO2)CCN(Cc2nccn2-c2cccc(C)c2)CC1 (configuration not stated) | 0 | 0 | 0 | 0 | 10µM
NC(=O)CC(NC(=O)c1ccccc1)c1ccc(N2CCCCCCC2)c([N+](=O)[O-])c1 (configuration not stated) | 0 | 0 | 0 | 0 | 0
CN1CCN(c2ccc(-c3cccc(NC(=O)COc4ccc(Cl)cc4)c3)nn2)CC1 | ? | 0 | 0 | 0 | ?
COc1ccc(NS(=O)(=O)c2ccc3c(c2)CC(C)N3C(C)=O)c(OC)c1 (configuration not stated) | 0 | 0 | 0 | - | 0
C=CCN1C(=O)[C@]2(c3ccccc31)C1CCCC=C1C(C#N)=C(N)C2(C#N)C#N (some centres not stated) | 0 | 0 | 0 | 0 | 0
COc1ccc(S(=O)(=O)N2CCCCCC2)cc1C(=O)NCc1ccc(C)cc1 | 0 | 0 | 0 | 0 | 10µM
Cn1c(=O)c2cc(NC(=O)Cc3ccccc3F)ccc2n1-c1ccc(C(C)(C)C)cc1 | 0 | 63.3 | - | 0 | ?
CN(c1ccccc1)S(=O)(=O)c1cc(C(=O)N2CCN(c3ccccn3)CC2)ccc1Cl | 0 | 0 | 0 | 0 | 13µM
Cc1ccccc1NC(=S)N/N=C/c1ccc(O)cc1O | ? | 0 | 0 | 0 | ?
CN(C)CC/C=C1\c2ccc(F)cc2Sc2cc(F)c(Cl)cc21 | ? | 0 | 0 | 0 | 7.94µM
CC(C)c1cc(C(C)C)c(S(=O)(=O)N2c3ccccc3[C@@]3(Br)C[C@H]4C(=O)N[C@@H](Cc5ccccc5)C(=O)N4[C@@H]23)c(C(C)C)c1 | 0 | 0 | 0 | 0 | 5.6µM
